For 40 compounds, growth results are on record in PubChem BioAssay (NCI).

The structures appear in SMILES notation. About 83,000 compounds went through this panel and 20% of them were active in at least one assay; those are over-represented in the sample as a whole.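 Testing used 96-well plates and a 48-hour single-concentration exposure. Example: -40 means 40% of the starting cells died.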 Active and inactive are the calls of the source. The calls were made as follows: active = growth percent below 10; inactive = the rest.

For the test, the system named is HL-60(TB) leukemia. As to the kind of experiment: NCI-60 one-dose screen, 48 h (100 = growth as untreated, 0 = no growth, -100 = all killed). Particulars: 10 µM unless noted.
As for `CC(=O)OC[C@]12CC[C@@H](C(=O)CBr)[C@@H]1[C@H]1CC[C@@H]3[C@@]4(C)CC[C@H](OC(C)=O)C(C)(C)[C@@H]4CC[C@@]3(C)[C@]1(C)CC2`, the growth was 63.8% (inactive).
The result for `CN1CCN(C(=O)OCc2nc3c(N4CCOCC4)nc(-c4ccccc4)nc3n2C)CC1` reads -32.5% (active); that for `CCN(CC)CCCNc1nccc2ccc(Cl)cc12`, 99.4% (inactive); that for `COc1cc(C(=O)N/N=C/c2ccc(N(C)C)cc2)cc(OC)c1OC`, -20% (active).
In the case of `COc1cc(C#Cc2ccc(=O)oc2C#Cc2ccccc2)cc(OC)c1OC`, the growth is 34.2% (inactive).
`COc1ccc(-c2nc(-c3nc4cc(Cl)c(Cl)cc4[nH]3)c3ccccn23)cc1`: the growth is 99.9% (inactive).
The result for `CN1CCN(Cc2ccc(NC(=O)c3cncc(C#Cc4ncc5cnccn45)c3)cc2C(F)(F)F)CC1` reads 24.8% (inactive); that for `COc1ccc(C2=NN(/C=C3\SC(=O)NC3=Nc3ccc(F)cc3)C(c3ccc(F)cc3)C2)cc1` (stereo not given), 98.1% (inactive); that for `Cc1cc2[nH]c(=O)c3c4ncccc4cn3c2cc1C`, 37.2% (inactive).
As for `O=c1oc2c([nH]c3ccc4ccccc4c32)c2ccccc12`, the growth was 129% (inactive).
For `C=C(C)[C@H]1CC/C(C)=C/CC[C@]2(C)O[C@H]2CC/C(COC(=O)[C@@H](OC(C)=O)[C@H](NC(=O)c2ccccc2)c2ccccc2)=C\[C@@H]1O`, the growth was 91% (inactive).
For `N=C(N)/N=C(\CCc1nc2ccccc2[nH]1)c1nc2ccccc2[nH]1`, the growth was 118% (inactive).
As to `O=c1oc2ccc3ccccc3c2cc1-c1ccnc2[nH]c(=S)[nH]c(=O)c12`, the growth was 87.3% (inactive).
For the compound `COc1cc(/C=N/NC(=O)c2ccc(C(F)(F)F)nc2Nc2cc(Cl)ccc2C)cc(OC)c1OC`, the growth was 107% (inactive).
The result for `O=C(NCc1cn(Cc2cccc(Oc3ccccc3)c2)nn1)c1cccnc1NCc1ccc(Cl)cc1` reads 3.88% (active); that for `C[N+]1=C(/C=C/c2ccccc2Cl)C(C)(C)c2ccccc21`, 53.5% (inactive).
For `CCCCCCCCn1cc(C2=C(c3coc4ccc(OC)cc34)C(=O)NC2=O)c2ccccc21`, the growth was 133% (inactive).
Under `CCN(CC)C(CC(=O)c1ccccc1)C(=O)c1ccccc1` (stereo not given) stands 63.5% (inactive); under `COc1ccc(CCN2C(=O)CCSC2=S)cc1`, 72.3% (inactive); under `CC(=O)Nc1ccc(C(=O)Nc2cc(-c3ccccc3)ccc2N)cc1`, 65.5% (inactive).
For `C#CCNC(=O)[C@H](CC)[C@H]1CC[C@H](C)[C@H]([C@@H](C)[C@H](O)[C@H](C)C(=O)[C@H](CC)C2O[C@]3(C=CC(=O)[C@]4(CC[C@@](C)([C@H]5CC[C@](O)(CC)[C@H](C)O5)O4)O3)[C@H](C)C[C@@H]2C)O1` (stereo not given in full), the growth was 1.79% (active).
For `CCCCCCCCCCCC[n+]1ccc2ccccc2c1`, the growth was -53.4% (active).
In the case of `O=C(Nc1ccc(F)cc1F)c1cc(Cl)ccc1O`, the growth was -31.4% (active).
On to `O=C(N/N=C/c1ccc(Oc2ccccc2)cc1)c1cnn2c1NC(c1ccccc1)C2` (stereo not given), for which the growth is 78.6% (inactive).
With `Cc1cc(N(CCCNc2ccnc3cc(Cl)ccc23)Cc2ccco2)nc(Cl)n1`, the growth is 17.5% (inactive).
Under `O=C(Nc1ncc(Cc2cc(Cl)ccc2Cl)s1)c1cccs1` stands 86.1% (inactive); under `COc1ccc(/C=N\NC(=O)c2ccncc2)cc1O`, 97.9% (inactive); under `COc1ccc(Br)c(/C=C2\SC(=Nc3ccc(O)cc3)NC2=O)c1`, 76.6% (inactive).
Regarding `CNC(=O)c1cc(Oc2ccc3nc(NC(=O)Nc4ccc(Cl)c(Cl)c4)sc3c2)ccn1`, the growth was 78.8% (inactive).
Regarding `CN1CCN(CC(O)COc2c(Br)c(Br)c(Br)c3c2OC(C)(C)C3)CC1` (stereo not given), the growth is 35.5% (inactive).
`CCOC(=O)C1=C(Nc2ccc(Br)cc2)C(=O)N(CC)C1`: the growth is 104% (inactive).
Consider `COc1ccc(-c2ccc(-c3ccc(C(=N)N)cn3)s2)cc1Cl`, for which the growth was -55.3% (active).
The result for `Cc1cc(Cl)nc(N(CCCNc2ccnc3cc(Cl)ccc23)Cc2ccco2)n1` reads -35.9% (active).
Take `C=CCc1cc(Nc2c3ccc(Cl)cc3nc3ccc(OC)cc23)cc(CN(CC)CC)c1O`: the growth is -17% (active).
Turning to `CCSc1ccnc(N)n1`, the growth was 108% (inactive).
Under `NC(=O)/C=C/C(=O)c1c(Cl)cccc1Cl` stands -21.6% (active); under `O=C(CCNNC(=O)c1ccncc1)NCc1ccccc1`, 70.1% (inactive).
With `CC1=C([Se]CC(OC(=O)[C@@H](CSSC(C)(C)C)NC(=O)OC(C)(C)C)C(=O)NC(C)(C)C)C(=O)c2ccccc2C1=O` (stereo not given in full), the growth is -2.66% (active).
Regarding `C/C(=N\NC(=O)CSc1nc2ccccc2c(=O)n1CCc1ccc(S(N)(=O)=O)cc1)c1ccc(Br)cc1`, the growth was 66.3% (inactive).
`COc1cccc(C2C3=C(COC3=O)N(CCO)c3cc4c(cc32)OCO4)c1` (stereo not given): the growth is -2.69% (active).
